Experimental data: PubChem BioAssay
Potency and affinity values are given separately. Records with an inconclusive call do not appear. Calls of active or inactive are those of the source. Unless noted, the rule behind the calls is not given here.

Key:
[1] = RMG-1 ovarian cancer cell viability loss – cherry-pick, dose response (AID 687029;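 active = signal drop whose fitted half-maximal concentration is at most twice the top valid dose, in every test run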;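 note: cells exposed to compound for 96 hours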)
[2] = IOSE-T80 viability loss, PAX8-independent line – cell-based, cherry-pick, selectivity assay for PAX8 inhibitor project, dose response (AID 687032;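 active = fitted half-maximal concentration for viability loss no higher than twice the top valid dose, in every repeat run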;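 note: cells exposed to compound for 96 h before reading; 0% = neutral control wells and -100% = 2 µM mitoxantrone kill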)
[3] = CMV-driven luciferase expression suppression in HEK293 – cell-based, luminescence, dry powder, counter-screen for Pax8 inhibitor project, dose response (AID 743020;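 active = signal-lowering compounds whose fitted half-maximal concentration is at or below twice the top tested dose in every run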;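 note: HEK293 cells stably expressing the CMV luciferase reporter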)
[4] = general cell-killing toxicity readout – plate reader, dry powder samples, cytotoxicity control for PAX8 inhibitor project, dose response (AID 743021)
[5] = OVCAR-3 cell viability loss – plate reader, dry powder samples, PAX8 inhibitor project, dose response (AID 743044); conditions: max activity: at 35 µM, hits give low values unless noted
[6] = toxicity toward immortalized ovarian surface epithelium – cell-based, plate reader, dry powder samples, cytotoxicity control for PAX8 inhibitor project, dose response (AID 743045);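 note: 0% = neutral control median and -100% = positive control median; more negative values mean more cell killing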
[7] = A2780 cell killing – plate reader, dry powder samples, cytotoxicity control, dose response (AID 743046);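 note: 0% = neutral control wells and -100% = cytotoxic reference compound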
[8] = OVCAR8 cell viability loss – plate reader, dry powder samples, PAX8 project, dose response (AID 743197)

Measured: max activity

O=C(C[C@@H]1CC[C@@H]2[C@H](COC[C@H](O)CN2Cc2ccc3c(c2)OCO3)O1)Nc1ccc(-c2ccccc2)cc1
inactive: [1] | [2] | [3] | [4] | [5] 25.3% [at 0.5 µM, hits give low values] | [6] | [7] | [8]

C[C@H](O)C#Cc1cnc2c(c1)C(=O)N([C@H](C)CO)C[C@@H](C)[C@@H](CN(C)Cc1ccc(-c3ccccc3)cc1)O2
inactive: [1] | [2] | [3] | [4] | [5] 29.8% [at 2.1 µM, hits give low values] | [6] | [7] | [8]

Cc1cccc(S(=O)(=O)N2CC[C@@H]3[C@H](CO)N(C)c4ccc(C#Cc5ccc(F)cc5)cc4[C@@H]32)c1
inactive: [1] | [2] | [3] | [4] | [5] -16.3% [at 30 µM, hits give low values] | [6] | [7]

COc1cccc(-c2ccc([C@H]3[C@@H](CO)N(C(=O)c4ccccn4)[C@H]3C#N)cc2)c1
inactive: [1] | [2] | [3] | [4] | [5] -40.2% | [6] | [7]

C[C@@H]1CCCCO[C@@H](CN(C)Cc2ccc(Cl)c(Cl)c2)[C@H](C)CN([C@H](C)CO)C(=O)c2cc(NS(=O)(=O)c3ccc(Cl)cc3)ccc2O1
inactive: [1] | [2] | [3] | [4] | [5] -24.1% | [6] | [7]

C[C@H]1CN([C@@H](C)CO)C(=O)c2c(c3ccccc3n2C)-c2ccccc2CO[C@@H]1CN(C)Cc1cccc(C(F)(F)F)c1
inactive: [1] | [2] | [3] | [4] | [5] 14.4% [at 0.26 µM, hits give low values] | [6] | [7]

Cc1ccc(S(=O)(=O)Nc2ccc3c(c2)C(=O)N([C@@H](C)CO)C[C@H](C)[C@@H](CN(C)Cc2ccc(C(F)(F)F)cc2)OCCCC[C@H](C)O3)cc1
inactive: [1] | [2] | [3] | [4] | [6]

COc1ccc(C#Cc2ccc([C@@H]3[C@H](CO)N4CCCCN(C(=O)Nc5ccc(F)cc5)C[C@@H]34)cc2)cc1
inactive: [1] | [2] | [3] | [4] | [5] -123% [at 30 µM, hits give low values] | [6]

C[C@H](CO)N1C[C@H](C)[C@H](CN(C)Cc2ccc(Cl)c(Cl)c2)OCCCC[C@H](C)Oc2ccc(NC(=O)Nc3ccc(C(F)(F)F)cc3)cc2C1=O
inactive: [1] | [2] | [3] | [4] | [5] 27.7% [at 2.1 µM, hits give low values] | [6] | [7]

CN(C[C@H]1N[C@@H](CO)[C@@H]1c1ccc(-c2cccc(F)c2)cc1)S(C)(=O)=O
inactive: [1] | [2] | [3] | [4] | [5] 23.7% [at 8 µM, hits give low values] | [6] | [7]

COc1ccc(NC(=O)N2CCCCN3[C@H](CO)[C@H](c4ccc(C#Cc5ccccc5)cc4)[C@H]3C2)cc1
inactive: [1] | [2] | [3] | [4] | [5] -17.7% | [6] | [7] | [8]

C[C@@H]1CCCCO[C@@H](CN(C)C(=O)Nc2ccc(F)cc2)[C@H](C)CN([C@H](C)CO)C(=O)c2cc(NS(=O)(=O)c3ccc(Cl)cc3)ccc2O1
inactive: [1] | [2] | [3] | [4] | [5] 17.7% | [6] | [7]

C[C@@H]1CN([C@@H](C)CO)C(=O)Cc2cc(NC(=O)C3CCCCC3)ccc2O[C@H]1CN(C)Cc1ccc(Cl)c(Cl)c1
inactive: [1] | [2] | [3] | [4] | [5] -14.6% [at 8 µM, hits give low values] | [6] | [7] | [8]

C[C@H]1CCCCO[C@H](CN(C)C(=O)Nc2ccc(C(F)(F)F)cc2)[C@@H](C)CN([C@@H](C)CO)C(=O)c2cc(NS(=O)(=O)c3ccccc3)ccc2O1
inactive: [1] | [2] | [3] | [4] | [5] -16.1% [at 8 µM, hits give low values] | [6] | [7]

C[C@@H]1CN([C@@H](C)CO)C(=O)Cc2cc(NS(=O)(=O)c3ccc(Cl)cc3)ccc2O[C@H]1CN(C)Cc1ccc(Cl)c(Cl)c1
inactive: [1] | [2] | [3] | [4] | [5] 11% [at 16 µM, hits give low values] | [6] | [7] | [8]

C[C@@H]1CCCCO[C@@H](CN(C)Cc2ccc(C(F)(F)F)cc2)[C@H](C)CN([C@H](C)CO)C(=O)c2cc(NS(=O)(=O)c3ccccc3)ccc2O1
inactive: [1] | [2] | [3] | [4] | [5] -29.5% | [6] | [7]

C[C@H](CO)N1C[C@H](C)[C@@H](CN(C)Cc2ccc(Oc3ccccc3)cc2)Oc2ccc(NS(=O)(=O)c3ccc(F)cc3)cc2CC1=O
inactive: [1] | [2] | [3] | [4] | [5] -23.5% [at 4.2 µM, hits give low values] | [6] | [7]

Cc1ccc(S(=O)(=O)N2CC[C@@H]3[C@H](CO)N(C)c4ccc(-c5ccc(C#N)cc5)cc4[C@@H]32)cc1
inactive: [1] | [2] | [3] | [4] | [5] 67.4% [at 2.1 µM, hits give low values] | [6] | [7]

Cc1ccc(S(=O)(=O)Nc2ccc3c(c2)C(=O)N([C@H](C)CO)C[C@@H](C)[C@H](CN(C)S(=O)(=O)c2ccc(C)cc2)OCCCC[C@H](C)O3)cc1
inactive: [1] | [2] | [3] | [4] | [5] 32.9% [at 0.26 µM, hits give low values] | [6] | [8]

C[C@@H]1CN([C@H](C)CO)C(=O)c2cc(NC(=O)Nc3ccc(F)cc3)ccc2O[C@@H](C)CCCCO[C@H]1CN(C)C(=O)C1CCCCC1
inactive: [1] | [2] | [3] | [4] | [5] 11.9% [at 16 µM, hits give low values] | [6] | [8]

COc1ccc(S(=O)(=O)Nc2ccc3c(c2)C(=O)N([C@H](C)CO)C[C@@H](C)[C@@H](CN(C)Cc2ccc(C(F)(F)F)cc2)OCCCC[C@@H](C)O3)cc1
inactive: [1] | [2] | [3] | [4] | [6]

C[C@@H]1CN([C@@H](C)CO)C(=O)c2cc(NC(=O)Nc3ccc(C(F)(F)F)cc3)ccc2O[C@@H](C)CCCCO[C@@H]1CN(C)Cc1ccncc1
inactive: [1] | [2] | [3] | [4] | [5] 59.3% [at 2.1 µM, hits give low values] | [6] | [7] | [8]

C[C@@H]1CCCCO[C@@H](CN(C)Cc2ccc(C(F)(F)F)cc2)[C@H](C)CN([C@@H](C)CO)C(=O)c2cc(NS(=O)(=O)c3ccc(F)cc3)ccc2O1
inactive: [1] | [2] | [3] | [4] | [5] -6.08% | [6] | [7]

COc1ccccc1S(=O)(=O)N(C)C[C@H]1Oc2cc(C#CCC3CCCC3)ccc2S(=O)(=O)N([C@H](C)CO)C[C@H]1C
inactive: [1] | [2] | [3] | [4] | [6]

Cc1ccccc1-c1ccc([C@@H]2[C@@H](CO)N3CCCCN(C(=O)NC4CCCC4)C[C@H]23)cc1
inactive: [1] | [2] | [3] | [4] | [5] -4.19% [at 16 µM, hits give low values] | [6] | [7] | [8]

C[C@@H]1CN([C@@H](C)CO)C(=O)c2cc(NC(=O)Cc3ccccc3)ccc2O[C@@H](C)CCCCO[C@H]1CN(C)Cc1ccc(C(F)(F)F)cc1
inactive: [1] | [2] | [3] | [4] | [5] -16.1% | [6] | [7]

C[C@H](CO)N1C[C@H](C)[C@H](CN(C)S(=O)(=O)c2ccc(F)cc2)OCCCC[C@H](C)Oc2ccc(NS(=O)(=O)c3ccc(Cl)cc3)cc2C1=O
inactive: [1] | [2] | [3] | [4] | [5] -16.9% [at 4.2 µM, hits give low values] | [6] | [8]

C[C@H]1CCCCO[C@H](CN(C)C(=O)Nc2cccc3ccccc23)[C@@H](C)CN([C@@H](C)CO)C(=O)c2cc(NS(=O)(=O)c3ccc(F)cc3)ccc2O1
inactive: [1] | [2] | [3] | [4] | [5] 28.1% [at 0.5 µM, hits give low values] | [6] | [7]

O=C(C[C@H]1CC[C@H]2[C@@H](COC[C@@H](O)CN2Cc2ccc3c(c2)OCO3)O1)Nc1ccc(-c2ccccc2)cc1
inactive: [1] | [2] | [3] | [4] | [5] 60.4% [at 2.1 µM, hits give low values] | [6] | [7] | [8]

O=C(C[C@H]1CC[C@@H]2[C@H](COC[C@H](O)CN2S(=O)(=O)c2cccc(F)c2)O1)Nc1ccc(-c2ccccc2)cc1
inactive: [1] | [2] | [3] | [4] | [5] 27.1% [at 0.5 µM, hits give low values] | [6] | [7]

N#C[C@@H]1[C@@H](c2ccc(-c3ccccc3F)cc2)[C@@H](CO)N1C(=O)C1CCC1
inactive: [1] | [2] | [3] | [4] | [5] -15.9% | [6] | [7] | [8]

C[C@H]1CCCCO[C@H](CN(C)C(=O)NC2CCCCC2)[C@@H](C)CN([C@@H](C)CO)C(=O)c2cc(NC(=O)Nc3ccc(C(F)(F)F)cc3)ccc2O1
inactive: [1] | [2] | [3] | [4] | [5] -30.4% | [6] | [7]
